Our source for the potency estimated from few doses values is PMC11062922 (Nature Chemical Biology, 2023).

Like-named read-outs stand apart in the source and are kept apart here.

Holding throughout (set-up): species or system human, MV4-11 + K-562 + COLO205 + SK-N-BE2 + OVCAR-8
For experiment [1], the system named is CDKL5. Particulars: read-out: apparent Kd; compound concentrations: 100 nM and 1000 nM (sheet 'Samples'), CATDS: 7.1774388141359599E-2; n = 1.
The subject of experiment [2] is CLK1. Particulars: read-out: apparent Kd, n = 1.
The subject of experiment [3] is CLK2. Particulars: read-out: apparent Kd, n = 1.
Experiment [4] deals with GSK3A. Particulars: read-out: apparent Kd, n = 1.
Experiment [5] has as its system GSK3B. The note with it: read-out: apparent Kd, n = 1.
The test system of experiment [6] is ICK. The note with it: read-out: apparent Kd; compound concentrations: 100 nM and 1000 nM (sheet 'Samples'), CATDS: 0.107034687138564; n = 1.
Experiment [7] concerns PRKCA. The note with it: read-out: apparent Kd; compound concentrations: 100 nM and 1000 nM (sheet 'Samples'), CATDS: 8.3091420111897102E-2; n = 1.
The test system of experiment [8] is PRKCB. The note with it: read-out: apparent Kd; compound concentrations: 100 nM and 1000 nM (sheet 'Samples'), CATDS: 7.1835327532873305E-2; n = 1.
In experiment [9] the test system is PRKCD. Particulars: read-out: apparent Kd; compound concentrations: 100 nM and 1000 nM (sheet 'Samples'), CATDS: 8.6510432478471705E-2; n = 1.
Experiment [10] has as its system PRKCQ. The note with it: read-out: apparent Kd; compound concentrations: 100 nM and 1000 nM (sheet 'Samples'), CATDS: 8.9522770196270404E-2; n = 1.
Experiment [11] deals with CLK4. Particulars: read-out: apparent Kd, n = 1.
For experiment [12], the system named is CSNK2A1;CSNK2A3. The note with it: read-out: apparent Kd; compound concentrations: 100 nM and 1000 nM (sheet 'Samples'), CATDS: 0.234359592666399; n = 1.
The test system of experiment [13] is CSNK2A2. The note with it: read-out: apparent Kd; compound concentrations: 100 nM and 1000 nM (sheet 'Samples'), CATDS: 0.363288777813424; n = 1.
For experiment [14], the system named is DYRK1A. Particulars: read-out: apparent Kd; compound concentrations: 100 nM and 1000 nM (sheet 'Samples'), CATDS: 0.15776551091334201; n = 1.
The test system of experiment [15] is CDK6. The note with it: read-out: apparent Kd; compound concentrations:100 nM and 1000 nM (sheet 'Samples'); n = 1.
Experiment [16] deals with T1, DJA1.
T1 construct: gene DNAJA1
The note with it: read-out: apparent Kd; compound concentrations:100 nM and 1000 nM (sheet 'Samples'); n = 1.

Experiment [17] concerns GARS. The note with it: read-out: apparent Kd; compound concentrations:100 nM and 1000 nM (sheet 'Samples'); n = 1.
Experiment [18] concerns MAP2K1. Particulars: read-out: apparent Kd; compound concentrations:100 nM and 1000 nM (sheet 'Samples'); n = 1.
The test system of experiment [19] is NNT. The note with it: read-out: apparent Kd; compound concentrations:100 nM and 1000 nM (sheet 'Samples'); n = 1.
Experiment [20] has as its system NQO1. The note with it: read-out: apparent Kd; compound concentrations:100 nM and 1000 nM (sheet 'Samples'); n = 1.
Experiment [21] has as its system PIK3CA. Particulars: read-out: apparent Kd; compound concentrations:100 nM and 1000 nM (sheet 'Samples'); n = 1.
For experiment [22], the system named is PIK3CD. Particulars: read-out: apparent Kd; compound concentrations:100 nM and 1000 nM (sheet 'Samples'); n = 1.
Experiment [23] concerns PRKCZ. Particulars: read-out: apparent Kd; compound concentrations:100 nM and 1000 nM (sheet 'Samples'); n = 1.
The subject of experiment [24] is PRKD2. The note with it: read-out: apparent Kd; compound concentrations:100 nM and 1000 nM (sheet 'Samples'); n = 1.
Experiment [25] has as its system PSMC3. Particulars: read-out: apparent Kd; compound concentrations:100 nM and 1000 nM (sheet 'Samples'); n = 1.
Experiment [26] concerns SMC4. The note with it: read-out: apparent Kd; compound concentrations:100 nM and 1000 nM (sheet 'Samples'); n = 1.
The test system of experiment [27] is GAK. Particulars: read-out: apparent Kd; compound concentrations:100 nM and 1000 nM (sheet 'Samples'); n = 1.
The test system of experiment [28] is MAPK10. Particulars: read-out: apparent Kd; compound concentrations:100 nM and 1000 nM (sheet 'Samples'); n = 1.
For experiment [29], the system named is MAPK8. Particulars: read-out: apparent Kd; compound concentrations:100 nM and 1000 nM (sheet 'Samples'); n = 1.
For experiment [30], the system named is MAPK9. Particulars: read-out: apparent Kd; compound concentrations:100 nM and 1000 nM (sheet 'Samples'); n = 1.
Experiment [31] has as its system PTK2B. Particulars: read-out: apparent Kd; compound concentrations:100 nM and 1000 nM (sheet 'Samples'); n = 1.
Experiment [32] relates to PTK2. The note with it: read-out: apparent Kd; compound concentrations:100 nM and 1000 nM (sheet 'Samples'); n = 1.
Experiment [33] concerns TNK1. The note with it: read-out: apparent Kd; compound concentrations:100 nM and 1000 nM (sheet 'Samples'); n = 1.
In experiment [34] the test system is TTK. Particulars: read-out: apparent Kd; compound concentrations:100 nM and 1000 nM (sheet 'Samples'); n = 1.
[35] abbreviates: compound concentrations:100 nM and 1000 nM (sheet 'Samples').

In the case of `Cn1cc(C2=C(c3cn(C)c4cc(N)ccc34)C(=O)NC2=O)c2ccccc21` [RO0317511-000], the potency estimated from few doses in experiment [1] is 1810 nM; in [2] (compound concentrations: 100 nM and 1000 nM (sheet 'Samples'), CATDS: 9.43888536674687E-2) it was 816 nM; in [3] (compound concentrations: 100 nM and 1000 nM (sheet 'Samples'), CATDS: 0.135718758721844), 386 nM; in [4] (compound concentrations: 100 nM and 1000 nM (sheet 'Samples'), CATDS: 0.18937077321649401), 223 nM; in experiment [5] (compound concentrations: 100 nM and 1000 nM (sheet 'Samples'), CATDS: 0.20850333664225901) it was 193 nM; in [6] it was 614 nM. Moreover, the potency estimated from few doses in experiment [7] is 1140 nM; in experiment [8] it was 1800 nM; in experiment [9], 1020 nM; in experiment [10], 930 nM.

As for `CCOc1ccccc1CCNC1=NC(=O)/C(=C/c2ccc3ncccc3c2)S1` [RO4503314-000], the potency estimated from few doses is 469 nM in experiment [2] (compound concentrations: 100 nM and 1000 nM (sheet 'Samples'), CATDS: 0.17433508542258599); 505 nM in experiment [11] (compound concentrations: 100 nM and 1000 nM (sheet 'Samples'), CATDS: 0.16932447657893401); 246 nM in experiment [12]; 118 nM in experiment [13]; 615 nM in experiment [14].

As to `COc1cccc(C2=C(Nc3cccc(C(=O)O)c3)C(=O)NC2=O)c1` [SB-390770], the potency estimated from few doses in experiment [15] was 2180 nM; in experiment [16], 842 nM; in experiment [17] it was 1360 nM; in [4] (setting [35]), 830 nM; in experiment [5] (setting [35]) it was 859 nM; in experiment [18], 2350 nM. For the same compound, the potency estimated from few doses was 1120 nM in experiment [19]; 2210 nM in experiment [20]; 226 nM in experiment [21]; 130 nM in [22]; 1580 nM in [23]; 1720 nM in experiment [24]. Besides, the values for the potency estimated from few doses in experiment [25] and in experiment [26] were 907 nM and 986 nM, respectively.

On to `COc1cc(N2CCN(C(C)C)CC2)ccc1Nc1nc(Nc2ccc(F)cc2C(=O)NC[C@@H](O)CO)c2cc[nH]c2n1` [GSK1392956A], for which the potency estimated from few doses in experiment [2] (setting [35]) was 415 nM; in experiment [3] (setting [35]) it was 811 nM; in experiment [11] (setting [35]), 684 nM; in experiment [27] it was 50.4 nM; in [28] it was 92.1 nM; in experiment [29], 140 nM. Also, the potency estimated from few doses is 531 nM in [30]; 188 nM in [31]; 370 nM in experiment [32]; 577 nM in experiment [33]; 53 nM in experiment [34].
